Data: PubChem BioAssay (NCATS)
A number with no mark means an inactive call. Inconclusive results are not listed. Calls of active or inactive are those of the source. Unless noted, calls follow the shape of the dose curve; as a rule, active = well fitted curve in either direction with a large enough effect (not every such curve was filed as active); inconclusive = small, poorly fitted or top-dose-only effect, or another doubt; inactive = flat fitted curve, though single readings scatter.

Tests used:
[1] = target: Lysosomal acid glucosylceramidase (Homo sapiens) (UniProt P04062); assay: Glucocerebrosidase-p2 (AID 348; in the data active = potency below about 10 µM; also: potency is read from the fitted curve at half-maximal effect); conditions: purified GBA, blue fluorogenic substrate, 40 min
Sequence of Lysosomal acid glucosylceramidase (Homo sapiens) (P04062 whole entry, looked up): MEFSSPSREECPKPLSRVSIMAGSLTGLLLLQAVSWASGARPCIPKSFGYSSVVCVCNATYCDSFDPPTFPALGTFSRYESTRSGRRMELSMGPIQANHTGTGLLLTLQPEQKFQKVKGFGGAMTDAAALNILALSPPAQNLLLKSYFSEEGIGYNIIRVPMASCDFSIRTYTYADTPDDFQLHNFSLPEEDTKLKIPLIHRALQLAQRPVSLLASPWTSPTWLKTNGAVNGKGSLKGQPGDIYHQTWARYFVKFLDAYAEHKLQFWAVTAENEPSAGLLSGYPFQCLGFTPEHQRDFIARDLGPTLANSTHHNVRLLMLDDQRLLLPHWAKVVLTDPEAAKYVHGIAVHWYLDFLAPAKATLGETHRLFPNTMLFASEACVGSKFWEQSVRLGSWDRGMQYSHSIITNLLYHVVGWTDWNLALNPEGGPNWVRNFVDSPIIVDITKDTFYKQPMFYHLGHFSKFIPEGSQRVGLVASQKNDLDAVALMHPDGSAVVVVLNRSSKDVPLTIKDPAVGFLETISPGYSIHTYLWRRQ
In short: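 Compounds titrated from 0.6 nM upwards against 0.2 nM enzyme in pH 5.9 citric acid/KH2PO4, taurocholate, tween-20; blue fluorogenic substrate 80 uM, 40 min room temperature, stopped and read Ex 365/Em 440 for AC50.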

[2] = AP1 Signaling Pathway (AID 357); conditions: ME-180 AP-1-bla reporter, EGF-induced, beta-lactamase ratio, 5 h; at 7.69 µM (top of the series) unless noted;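 also: ME-180 reporter cells stimulated with EGF at its EC50 level; % is scaled to controls: 0 for no effect and ±100 for the full control effect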
In short: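 First, ME-180 AP-1-bla cells were cultured overnight at 37 °C in low-serum Opti-MEM. Next, titrated compounds with EC50 EGF were incubated 5 hours. Finally, CCF4 was added for 2.5 hours and the 460/530 nm ratio recorded.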

[3] = target: Cytochrome P450 1A2 (Homo sapiens) (UniProt P05177); assay: p450-cyp1a2 (AID 410; calls by dose curve; also: potency is read from the fitted curve at half-maximal effect;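 as to activity change, negative = inhibition: -100% = full effect of reference inhibitor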); conditions: recombinant CYP1A2, luciferin-ME demethylation, luminescence; series mostly up to 11.4 µM
Sequence of Cytochrome P450 1A2 (Homo sapiens) (P05177 whole entry, looked up): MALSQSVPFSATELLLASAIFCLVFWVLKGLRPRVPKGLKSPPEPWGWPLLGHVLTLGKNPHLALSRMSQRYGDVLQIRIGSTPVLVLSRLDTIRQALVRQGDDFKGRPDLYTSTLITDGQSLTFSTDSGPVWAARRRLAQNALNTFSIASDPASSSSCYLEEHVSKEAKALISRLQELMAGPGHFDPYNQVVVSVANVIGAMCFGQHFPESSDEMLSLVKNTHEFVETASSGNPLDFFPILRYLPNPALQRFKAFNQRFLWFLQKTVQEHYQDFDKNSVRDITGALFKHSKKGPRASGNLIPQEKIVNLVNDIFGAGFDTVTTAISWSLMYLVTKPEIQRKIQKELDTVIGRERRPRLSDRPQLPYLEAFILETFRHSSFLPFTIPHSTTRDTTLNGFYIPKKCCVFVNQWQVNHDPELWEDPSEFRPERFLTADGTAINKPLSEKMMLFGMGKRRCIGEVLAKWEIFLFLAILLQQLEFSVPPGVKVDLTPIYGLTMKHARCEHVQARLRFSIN
In short: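 20nM CYP1A2 with 100uM Luciferin-ME (at Km) in 100mM KPO4; compound preincubated 10 min, NADPH regeneration added, 60 min at room temperature. Luciferin quantified by luminescence after detection reagent; normalized to 57 uM furafylline.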

[4] = Stat Signaling Pathway (AID 446); conditions: ME-180 (cervical carcinoma) SIE beta-lactamase reporter, IL-6 stimulated, 5 h; at 7.69 µM (top of the series) unless noted;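 also: ME-180 cervical cancer cells given 40 pM IL-6 alongside compound; SIE-controlled beta-lactamase reporter measured as 460/530 nm FRET emission ratio; % is scaled to controls: 0 for no effect and ±100 for the full control effect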
In short: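 IL-6/STAT signaling read in ME-180 cells via an SIE beta-lactamase reporter. Stimulus was 40 pM IL-6 (its AC50) for 5 hrs, so both activation and inhibition register.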

[5] = target: Glucocorticoid receptor (Homo sapiens) (UniProt P04150); assay: GR-GFP Redistribution (AID 450;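 active = compounds whose dose series gives a full or clear partial fitted curve of increased nuclear translocation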; also: potency is read from the fitted curve at half-maximal effect); conditions: U2OS GR-GFP nuclear translocation, laser cytometry, 2 h
Sequence of Glucocorticoid receptor (Homo sapiens) (P04150 whole entry, looked up, the tested form may be a part): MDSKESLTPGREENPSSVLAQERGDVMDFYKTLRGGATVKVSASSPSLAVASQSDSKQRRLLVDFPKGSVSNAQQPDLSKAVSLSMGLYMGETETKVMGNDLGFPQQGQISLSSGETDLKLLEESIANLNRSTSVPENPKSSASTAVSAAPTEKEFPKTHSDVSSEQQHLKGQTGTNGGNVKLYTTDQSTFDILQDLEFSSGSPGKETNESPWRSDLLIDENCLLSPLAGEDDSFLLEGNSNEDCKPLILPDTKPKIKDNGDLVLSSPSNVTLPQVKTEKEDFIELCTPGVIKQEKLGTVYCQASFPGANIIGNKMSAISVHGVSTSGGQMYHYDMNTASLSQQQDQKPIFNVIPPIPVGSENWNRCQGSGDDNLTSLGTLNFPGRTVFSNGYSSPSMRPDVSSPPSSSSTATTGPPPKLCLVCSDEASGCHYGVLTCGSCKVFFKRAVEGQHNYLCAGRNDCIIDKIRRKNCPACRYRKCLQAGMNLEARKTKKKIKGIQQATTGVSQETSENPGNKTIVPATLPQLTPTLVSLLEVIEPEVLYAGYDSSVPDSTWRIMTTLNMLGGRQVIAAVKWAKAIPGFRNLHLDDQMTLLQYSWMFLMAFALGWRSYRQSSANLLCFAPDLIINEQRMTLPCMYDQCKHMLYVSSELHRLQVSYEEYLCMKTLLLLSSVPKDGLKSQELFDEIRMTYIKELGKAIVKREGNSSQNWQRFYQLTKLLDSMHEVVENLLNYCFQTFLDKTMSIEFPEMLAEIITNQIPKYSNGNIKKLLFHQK

[6] = target: Glucocorticoid receptor (Homo sapiens) (UniProt P04150); assay: GR-EFC Redistribution (AID 451; calls by dose curve; also: potency is read from the fitted curve at half-maximal effect); conditions: CHO-K1 GR-EFC translocation, beta-gal luminescence, 2 h
In short: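 CHO-K1 cells stably expressing nuclear-localized β-gal enzyme acceptor and GR fused C-terminally to the enzyme donor fragment; ligand-driven nuclear translocation restores β-gal by complementation. Compounds titrated up to 46 uM final, 2 h at 37 °C; luminescence read.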

[7] = target: Mitogen-activated protein kinase 10 (Mus musculus) (UniProt Q61831); assay: JNK3 AlphaScreen Assay (AID 530); conditions: JNK3 lysate, c-Jun phosphorylation; series mostly up to 11.4 µM;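 also: kinase came from lysate of stimulated human HepG2 cells; signal reports phosphorylation of biotinylated GST-cJun 1-79 at Ser73 with 10 µM ATP; % is scaled to controls: 0 for no effect and ±100 for the full control effect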
In short: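 Inhibitors reduce antibody binding to phosphorylated biotin-cJun, lowering AlphaScreen luminescence. Lysates from HepG2 cells pre-activated by IL-1beta plus TNF-alpha supplied JNK3; compounds were titrated.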

[8] = target: 3',5'-cyclic-AMP phosphodiesterase 4B (Homo sapiens) (UniProt Q07343); assay: qHTS Assay for Inhibitors of PDE-IV (AID 607; active = well fitted activation curve with a large enough effect in the main read-out, with a control signal flat, not every such curve was filed as active; also: % of control where 0% means no effect); conditions: HEK293 ACTOne CNG channel cells, membrane potential fluorescence; series mostly up to 22.9 µM
Sequence of 3',5'-cyclic-AMP phosphodiesterase 4B (Homo sapiens) (Q07343 whole entry, looked up): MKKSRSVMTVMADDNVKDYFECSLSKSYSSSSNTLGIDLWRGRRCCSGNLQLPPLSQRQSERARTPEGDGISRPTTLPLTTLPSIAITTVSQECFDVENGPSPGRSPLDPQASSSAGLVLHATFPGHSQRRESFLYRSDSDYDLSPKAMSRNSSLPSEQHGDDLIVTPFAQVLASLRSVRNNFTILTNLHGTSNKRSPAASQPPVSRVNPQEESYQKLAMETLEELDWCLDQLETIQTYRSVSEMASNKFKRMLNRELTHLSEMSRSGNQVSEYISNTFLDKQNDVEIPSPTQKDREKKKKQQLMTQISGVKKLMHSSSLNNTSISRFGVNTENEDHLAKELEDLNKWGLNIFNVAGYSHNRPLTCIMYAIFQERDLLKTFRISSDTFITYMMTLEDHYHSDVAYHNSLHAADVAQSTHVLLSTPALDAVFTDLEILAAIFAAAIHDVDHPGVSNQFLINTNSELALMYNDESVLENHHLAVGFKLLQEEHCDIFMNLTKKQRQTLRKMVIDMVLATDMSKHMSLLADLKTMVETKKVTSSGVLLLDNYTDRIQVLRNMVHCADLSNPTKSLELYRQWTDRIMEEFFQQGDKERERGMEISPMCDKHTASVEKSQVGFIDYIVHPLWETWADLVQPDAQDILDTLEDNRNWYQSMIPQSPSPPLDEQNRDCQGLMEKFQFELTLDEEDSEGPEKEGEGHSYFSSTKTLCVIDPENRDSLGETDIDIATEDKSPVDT
In short: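 Live HEK293 cells with a modified cyclic nucleotide-gated (CNG) channel report intracellular cAMP via membrane-potential dye fluorescence (ex 535/em 590 nm). Endogenous PDE-IV was targeted. Compounds were tested at up to 22.9 uM final; RO 20-1724 100 uM served as control.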

[9] = target: Cytochrome P450 2C9 (Homo sapiens) (UniProt P11712); assay: qHTS Assay for Inhibitors and Substrates of Cytochrome P450 2C9 (AID 883; active = well fitted curve in the direction sought with a large enough effect; an effect the other way counts as inactive or inconclusive; also: potency is read from the fitted curve at half-maximal effect; nearly all actives have a fitted effect of over 60% in size); conditions: recombinant CYP2C9, luciferin-H luminescence, 60 min; series mostly up to 11.4 µM
Sequence of Cytochrome P450 2C9 (Homo sapiens) (P11712 whole entry, looked up): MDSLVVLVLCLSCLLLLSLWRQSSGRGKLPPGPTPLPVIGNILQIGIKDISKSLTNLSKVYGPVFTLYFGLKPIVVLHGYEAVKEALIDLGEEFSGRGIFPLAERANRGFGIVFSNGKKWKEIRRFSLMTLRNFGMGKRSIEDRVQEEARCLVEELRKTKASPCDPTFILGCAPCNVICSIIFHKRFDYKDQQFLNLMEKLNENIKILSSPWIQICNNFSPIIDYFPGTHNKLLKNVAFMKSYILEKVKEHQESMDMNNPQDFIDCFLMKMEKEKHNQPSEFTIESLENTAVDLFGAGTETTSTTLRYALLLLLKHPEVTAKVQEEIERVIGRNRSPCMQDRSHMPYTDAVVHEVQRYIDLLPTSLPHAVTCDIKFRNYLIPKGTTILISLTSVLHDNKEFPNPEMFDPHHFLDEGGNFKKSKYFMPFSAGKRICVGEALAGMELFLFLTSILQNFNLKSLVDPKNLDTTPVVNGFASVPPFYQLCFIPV
In short: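 Human CYP2C9 (10nM) hydroxylated Luciferin-H (100uM, at its KM) to luciferin in 25mM KPO4. Compound was preincubated 10 min at 37C, then NADPH regeneration started a 60 min reaction at 37C. Luminescence was read after detection reagent, normalized to 57uM sulphaphenazole.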

[10] = target: Cytochrome P450 3A4 (Homo sapiens) (UniProt P08684); assay: qHTS Assay for Inhibitors and Substrates of Cytochrome P450 3A4 (AID 884; active = well fitted curve in the direction sought with a large enough effect; an effect the other way counts as inactive or inconclusive; also: potency is read from the fitted curve at half-maximal effect; nearly all actives have a fitted effect of over 50% in size); conditions: recombinant CYP3A4, Luciferin-PPXE luminescence; series mostly up to 57.1 µM
Sequence of Cytochrome P450 3A4 (Homo sapiens) (P08684 whole entry, looked up): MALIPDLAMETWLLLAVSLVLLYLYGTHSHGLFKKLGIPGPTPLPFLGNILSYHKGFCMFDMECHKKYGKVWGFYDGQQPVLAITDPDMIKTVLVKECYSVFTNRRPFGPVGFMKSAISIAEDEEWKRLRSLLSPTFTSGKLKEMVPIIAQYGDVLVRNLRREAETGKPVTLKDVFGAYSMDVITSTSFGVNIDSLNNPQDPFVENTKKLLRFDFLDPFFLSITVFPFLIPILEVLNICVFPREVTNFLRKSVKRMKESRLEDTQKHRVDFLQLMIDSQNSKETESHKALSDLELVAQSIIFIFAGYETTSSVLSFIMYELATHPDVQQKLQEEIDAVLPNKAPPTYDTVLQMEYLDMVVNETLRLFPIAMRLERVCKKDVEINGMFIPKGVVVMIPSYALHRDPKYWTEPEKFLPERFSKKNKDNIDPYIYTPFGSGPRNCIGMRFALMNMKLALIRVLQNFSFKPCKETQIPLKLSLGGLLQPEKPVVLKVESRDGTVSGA
In short: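 20 nM human CYP3A4 with 25 uM Luciferin-PPXE (at KM) in 200 mM KPO4, preincubated 10 min with compound; NADPH regeneration started a 60 min RT reaction. Luciferin detected by luminescence, normalized to 57 uM ketoconazole as full inhibition.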

[11] = target: Cytochrome P450 3A4 (Homo sapiens) (UniProt P08684); assay: qHTS Assay for Activators of Cytochrome P450 3A4 (AID 885; active = well fitted curve in the direction sought with a large enough effect; an effect the other way counts as inactive or inconclusive; also: nearly all actives have a fitted effect of over 65% in size); conditions: recombinant CYP3A4, Luciferin-PPXE luminescence, 60 min; series mostly up to 11.4 µM
In short: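 Quantitative HTS format: compounds preincubated with 20nM human CYP3A4 and Luciferin-PPXE substrate at KM, reaction started by NADPH regeneration, stopped after 60 min, luciferase luminescence read 20 min later.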

[12] = target: Cytochrome P450 2D6 (Homo sapiens) (UniProt P10635); assay: qHTS Assay for Inhibitors and Substrates of Cytochrome P450 2D6 (AID 891; active = well fitted curve in the direction sought with a large enough effect; an effect the other way counts as inactive or inconclusive; also: potency is read from the fitted curve at half-maximal effect; nearly all actives have a fitted effect of over 60% in size); conditions: recombinant CYP2D6, luciferin-ME EGE luminescence; series mostly up to 11.4 µM
Sequence of Cytochrome P450 2D6 (Homo sapiens) (P10635 whole entry, looked up): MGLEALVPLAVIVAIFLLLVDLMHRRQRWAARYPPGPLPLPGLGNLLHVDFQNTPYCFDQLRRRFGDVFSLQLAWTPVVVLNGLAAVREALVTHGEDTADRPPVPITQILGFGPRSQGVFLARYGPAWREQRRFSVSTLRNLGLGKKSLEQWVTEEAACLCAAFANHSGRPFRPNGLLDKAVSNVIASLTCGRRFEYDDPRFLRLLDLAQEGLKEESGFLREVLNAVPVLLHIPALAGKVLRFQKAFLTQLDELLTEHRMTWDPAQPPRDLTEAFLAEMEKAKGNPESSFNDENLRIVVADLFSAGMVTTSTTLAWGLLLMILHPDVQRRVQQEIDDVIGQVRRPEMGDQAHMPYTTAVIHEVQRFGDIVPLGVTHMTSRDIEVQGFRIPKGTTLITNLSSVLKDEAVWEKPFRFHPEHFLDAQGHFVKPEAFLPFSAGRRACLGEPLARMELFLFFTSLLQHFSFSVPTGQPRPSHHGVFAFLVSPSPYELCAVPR
In short: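 Human CYP2D6 (5 nM) with 30 uM Luciferin-ME EGE (at Km) in 100 mM KPO4, compound preincubated 10 min, then NADPH regeneration system for 60 min at room temperature. Luciferin read by luminescence; normalized to 1.43 uM quinidine.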

[13] = target: Cytochrome P450 2C19 (Homo sapiens) (UniProt P33261); assay: qHTS Assay for Inhibitors and Substrates of Cytochrome P450 2C19 (AID 899; active = well fitted curve in the direction sought with a large enough effect; an effect the other way counts as inactive or inconclusive; also: potency is read from the fitted curve at half-maximal effect; nearly all actives have a fitted effect of over 60% in size); conditions: recombinant CYP2C19, luciferin-H EGE luminescence; series mostly up to 11.4 µM
Sequence of Cytochrome P450 2C19 (Homo sapiens) (P33261 whole entry, looked up): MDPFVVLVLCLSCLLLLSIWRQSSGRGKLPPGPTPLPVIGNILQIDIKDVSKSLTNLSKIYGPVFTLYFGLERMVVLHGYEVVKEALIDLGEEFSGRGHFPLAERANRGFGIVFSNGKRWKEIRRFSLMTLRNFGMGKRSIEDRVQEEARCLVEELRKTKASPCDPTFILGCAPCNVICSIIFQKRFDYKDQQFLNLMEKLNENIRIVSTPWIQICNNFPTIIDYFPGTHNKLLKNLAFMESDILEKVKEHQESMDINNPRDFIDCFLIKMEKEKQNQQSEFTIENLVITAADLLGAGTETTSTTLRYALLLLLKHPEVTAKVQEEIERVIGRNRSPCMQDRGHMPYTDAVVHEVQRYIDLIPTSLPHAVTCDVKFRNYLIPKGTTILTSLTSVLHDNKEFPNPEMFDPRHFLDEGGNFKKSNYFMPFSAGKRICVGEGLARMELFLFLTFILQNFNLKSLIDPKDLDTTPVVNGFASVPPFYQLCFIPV
In short: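 Human CYP2C19 (5nM) with Luciferin-H EGE at 10uM (its KM) in 50mM KPO4 was preincubated with compound for 10 min at 37C. NADPH regeneration started a 60 min 37C reaction. Luciferin was read by luminescence, normalized to 57uM ketoconazole.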

In the case of N[C@@H](Cc1cccnn1)C(=O)O, the Potency [1] was over 11.4 µM, the activity change, negative = inhibition [2] was 2.23% and the Potency [3] was 3.16 µM (active). The activity, negative = inhibition [4] was 2.86%, the Potency [5] was over 46 µM and the Potency [6] was over 9.22 µM. The Potency [7] was “inactive” and the Potency [8] was “inactive”.
In the case of c1ccc(SC(Sc2ccccc2)c2ccc3c(c2)OCO3)cc1, the Potency [1] was over 11.4 µM, the activity change, negative = inhibition [2] was -9.51% and the Potency [3] was 0.501 µM (active). For the same compound, the activity, negative = inhibition [4] was -12%, the Potency [5] was over 46 µM and the Potency [6] was over 9.22 µM. For the same compound, the Potency [7] was “inactive”, the Potency [8] was “inactive” and the Potency [9] was 3.16 µM (active). For the same compound, the Potency [10] was 2.51 µM (active), the Potency [11] was “inactive” and the Potency [12] was 3.16 µM (active). The Potency [13] was 0.0316 µM (active).
Work on O[C@@H](c1cc([C@@]23C[C@H]4CC[C@@H]2C[C@H](C4)C3)nc2c(Cl)cc(Cl)cc12)[C@@H]1CCCCN1 yielded a Potency [1] of over 11.4 µM, an activity change, negative = inhibition [2] of 1.64% and an activity change, negative = inhibition [3] of -10.5% [at 2.29 µM]. It also gave an activity, negative = inhibition [4] of 0.88%, a Potency [5] of over 46 µM and a Potency [6] of over 9.22 µM. For the same compound, the Potency [7] was “inactive” and the Potency [8] was “inactive”.
In the case of N#CC(C#N)=NNc1ccc2cn[nH]c2c1, the Potency [1] was over 11.4 µM, the activity change, negative = inhibition [2] was 1.21% and the Potency [3] was 1.26 µM (active). It also gave an activity, negative = inhibition [4] of -12%, a Potency [5] of over 46 µM and a Potency [6] of over 9.22 µM. The Potency [7] was “inactive”, the Potency [8] was “inactive” and the Potency [9] was 2.51 µM (active). The Potency [11] was “inactive”.
Work on Cc1cc(=Nc2ccc3c(c2)c(N)cc(C)[n+]3C)nc(N)n1C yielded a Potency [1] of over 11.4 µM, an activity change, negative = inhibition [2] of -3.85% and an activity change, negative = inhibition [3] of -5.3% [at 2.29 µM]. For the same compound, the activity, negative = inhibition [4] was -8.63%, the Potency [5] was over 46 µM and the Potency [6] was over 9.22 µM. For the same compound, the Potency [7] was “inactive” and the Potency [8] was “inactive”.
Cc1ccc(C2=C(Cl)C(=O)C(c3ccc(C)cc3)=C(Cl)C2=O)cc1 gave a Potency [1] of over 11.4 µM, an activity change, negative = inhibition [2] of 4.65% and an activity change, negative = inhibition [3] of -16.9% [at 2.29 µM]. For the same compound, the activity, negative = inhibition [4] was -13.6%, the Potency [5] was over 46 µM and the Potency [6] was over 9.22 µM. The Potency [7] was “inactive”, the Potency [8] was “inactive” and the Potency [9] was 1.58 µM (active).
Compound O=C(O)c1cc(=O)[nH]c(=S)[nH]1 has a Potency [1] of over 11.4 µM, an activity change, negative = inhibition [2] of -9.52% and an activity change, negative = inhibition [3] of -10.7% [at 2.29 µM]. It also gave an activity, negative = inhibition [4] of 6.7%, a Potency [5] of over 46 µM and a Potency [6] of over 9.22 µM. For the same compound, the Potency [7] was “inactive” and the Potency [8] was “inactive”.
In the case of Oc1c(CN2CCN(c3ccccc3)CC2)cc(Br)c2cccnc12, the Potency [1] was over 11.4 µM, the activity change, negative = inhibition [2] was 3.27% and the Potency [3] was 1.26 µM (active). It also gave an activity, negative = inhibition [4] of -0.132%, a Potency [5] of over 46 µM and a Potency [6] of over 9.22 µM. The Potency [7] was “inactive” and the Potency [8] was “inactive”.
Work on Cc1cc(N=Cc2c(CO)cnc(C)c2O)c(N=Cc2c(CO)cnc(C)c2O)cc1C.[Zn] yielded a Potency [1] of over 11.4 µM, an activity change, negative = inhibition [2] of -2.68% and an activity change, negative = inhibition [3] of -10.4% [at 2.29 µM]. For the same compound, the activity, negative = inhibition [4] was 7.49%, the Potency [5] was over 46 µM and the Potency [6] was over 9.22 µM. For the same compound, the Potency [7] was “inactive” and the Potency [8] was “inactive”.
With C[C@]1(O)CC[C@H]2[C@H]3CC=C4N5CCN=C5CC[C@@]4(C)[C@H]3CC[C@@]21C the Potency [1] was over 11.4 µM, the activity change, negative = inhibition [2] was -0.00324% and the activity change, negative = inhibition [3] was -12.8% [at 2.29 µM]. For the same compound, the activity, negative = inhibition [4] was -6.8%, the Potency [5] was over 46 µM and the Potency [6] was over 9.22 µM. The Potency [7] was “inactive” and the Potency [8] was “inactive”.
For Oc1ccc2ccccc2c1/C=C\c1ccc2c(Br)cc(Br)c(O)c2n1, the Potency [1] was over 11.4 µM, the activity change, negative = inhibition [2] was -7.49% and the Potency [3] was 3.98 µM (active). For the same compound, the activity, negative = inhibition [4] was 1.04%, the Potency [5] was over 46 µM and the Potency [6] was over 9.22 µM. For the same compound, the Potency [7] was “inactive”, the Potency [8] was “inactive” and the Potency [9] was 2.51 µM (active).
Nc1ncnc2nc(N3CCN(CCO)CC3)[nH]c12 gave a Potency [1] of over 11.4 µM, an activity change, negative = inhibition [2] of 2.43% and an activity change, negative = inhibition [3] of -1.2% [at 2.29 µM]. It also gave an activity, negative = inhibition [4] of -1.25%, a Potency [5] of over 46 µM and a Potency [6] of over 9.22 µM. For the same compound, the Potency [7] was “inactive” and the Potency [8] was “inactive”.
Compound COc1ccc(Cc2ccccc2C(=O)O)c2ccccc12 has a Potency [1] of over 11.4 µM, an activity change, negative = inhibition [2] of -1.93% and an activity change, negative = inhibition [3] of 2.8% [at 2.29 µM]. The activity, negative = inhibition [4] was -28.9%, the Potency [5] was over 46 µM and the Potency [6] was over 9.22 µM. For the same compound, the Potency [7] was “inactive”, the Potency [8] was “inactive” and the Potency [9] was 3.98 µM (active).
In the case of CCN(CC)CC[n+]1ccc2c(C)c3[nH]c4ccccc4c3c(C)c2c1, the Potency [1] was over 11.4 µM, the activity change, negative = inhibition [2] was -22.3% and the Potency [3] was 2.51 µM (active). For the same compound, the activity, negative = inhibition [4] was 29.6%, the Potency [5] was over 46 µM and the Potency [6] was over 9.22 µM. The Potency [7] was “inactive” and the Potency [8] was “inactive”.
